In ChEMBL document CHEMBL1157539, “Thousands of chemical starting points for antimalarial lead identification” (Nature, 2010):

How the values were obtained:
Assay type in all cases: functional
Plasmodium falciparum [1] = experiment: GSK_TCMDC: Inhibition of Plasmodium falciparum 3D7 in whole red blood cells, using parasite LDH activity as an index of growth. Test compounds present at 2uM
Plasmodium falciparum [2] = experiment: GSK_TCMDC: Inhibition of Plasmodium falciparum Dd2 in whole red blood cells, using parasite LDH activity as an index of growth. Test compounds present at 2uM
HepG2 = experiment: GSK_TCMDC: Percent inhibition of human HepG2 cell line. Test compounds present at 10uM.

| SMILES | Inhibition (Plasmodium falciparum [1]) | Inhibition (Plasmodium falciparum [2]) | Inhibition (HepG2) |
| --- | --- | --- | --- |
| O=C(NC(NC(=S)Nc1ccc([N+](=O)[O-])cc1)C(Cl)(Cl)Cl)c1cccc(Cl)c1 (stereo not given) | 97% | 100% | 24% |
| O=C(O)C(F)(F)F.O=C1CCCN1CCCNCc1ccc(-c2cccc(-c3nc4cc(C(F)(F)F)ccc4[nH]3)c2)cc1 | 100% | 98% | 14% |
| CC(Cc1ccc(OCCN2CCN(c3ccccc3)CC2)cc1)NCC(O)c1cccc(Cl)c1F.Cl (stereo not given) | 92% | 56% | 40% |
| Cc1cccc2nc(-c3ccc(-c4cccc(CNCc5cccc(N)c5)c4)s3)[nH]c12.O=C(O)C(F)(F)F | 100% | 85% | 15% |
| O=C(NCCc1cccc(F)c1)c1cc(Br)cc(N2CCN(c3ccncc3)CC2)c1.O=C(O)C(F)(F)F | 100% | 86% | 34% |
| CCN(CC)CC(O)c1cc(-c2ccc(OC)cc2)nc2cc(Cl)ccc12.Cl (stereo not given) | 99% | 98% | 12% |
| S=C(NCCCCCN1CCC(c2c[nH]c3ccccc23)CC1)Nc1ccc(Cl)c(Cl)c1 | 100% | 31% | 89% |
| Cl.N=C(N)Nc1nccc(NCc2ccccc2)n1 | 88% | 48% | 95% |
| CCC(=O)c1ccc(-c2ccc(=O)n(CC(=O)N(CCN(CC)CC)Cc3ccc(-c4ccc(C(F)(F)F)cc4)cc3)n2)cc1 | 98% | 67% | 91% |
| Cc1cc(N2CCN(CC3CCCCC3)CC2)nc(Nc2ccc(Br)cc2)n1 | 91% | 16% | 0% |
